Measurements taken from PubChem BioAssay (EPA / NIEHS).
Records with an inconclusive call do not appear. Active and inactive are the calls of the source. How the source made its calls, unless noted: active means hit-call score of the fitted dose curve at least 0.9, where 1 is the maximum; inconclusive means response in the unintended direction; inactive means score below 0.9.

What was measured:
[1] = target: bovine Estrogen Receptor (ER), ESR1 (gene 407238) (UniProt P49884); test: NVS_NR_bER: NovaScreen (NVS) Nuclear Receptor Binding Assay for bovine Estrogen Receptor (ER) (AID 2283345);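 further: actives lower the bound radioligand count which means they displace the ER ligand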
Outline: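 Cell-free radioligand binding with bovine uterine membrane extracts, read 18 hours after dosing by scintillation counting. Loss of signal versus DMSO baseline indicates displacement. Primary screen run in duplicate at 25 uM, actives followed in concentration series.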

[2] = target: Estrogen receptor (Homo sapiens) (UniProt P03372); test: NVS_NR_hER: NovaScreen (NVS) Nuclear Receptor Binding Assay for human Estrogen Receptor (ER) (AID 2283348)
Outline: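 Cell-free MCF7-derived ER preparation, specific radioligand displaced by test compound, read by scintillation counting 18 h post-dosing. Duplicate single-point 25 uM screen, then concentration-response confirmation; DMSO baseline.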

[3] = target: Voltage-dependent N-type calcium channel subunit alpha-1B (Rattus norvegicus) (UniProt Q02294); test: NVS_IC_rCaChN: NovaScreen (NVS) Ion Channel Assay for rat Calcium Channel, Type N (CaChN) (AID 2283317)
[4] = TOX21_p53_BLA_p2_viability: Viability Assessment in the Tox21 HCT-116 p53 Agonism Beta-lactamase Assay, Phase 2 (AID 2283591);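 further: compound exposure lasted 16 h at 37 °C; actives lower the ATP signal meaning cytotoxicity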
Outline: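 Cytotoxicity readout: CellTiter-Glo ATP luminescence, 30 min at room temperature, after the beta-lactamase read. Cells were HCT116 exposed 16 h at 37C to compounds pin-transferred at 217-fold dilution from DMSO stocks.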

[5] = target: Cellular tumor antigen p53 (Homo sapiens) (UniProt P04637); test: TOX21_p53_BLA_p2_ratio: Tox21 HCT-116 p53 Agonism Beta-lactamase Assay, Ratio, Phase 2 (AID 2283592)
Outline: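 Ratio endpoint: beta-lactamase cleavage of CCF4-AM, blue (460 nm) over green (530 nm). HCT116 reporter line; 16 h treatment, 37C; substrate 2 h RT.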

[6] = TOX21_p53_BLA_p3_viability: Viability Assessment in the Tox21 HCT-116 p53 Agonism Beta-lactamase Assay, Phase 3 (AID 2283593);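 further: cells exposed to compound for 16 h before reading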
Outline: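 Cellular ATP was quantified by CellTiter-Glo luminescence, read after 30 min at room temperature. Beforehand, HCT116 cells (4000/well) received compound 5 h post-seeding, 217-fold diluted from DMSO, then incubated 16 h at 37C.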

[7] = TOX21_p53_BLA_p4_viability: Viability Assessment in the Tox21 HCT-116 p53 Agonism Beta-lactamase Assay, Phase 4 (AID 2283597);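 further: hits lower the luminescence signal meaning cytotoxicity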
Outline: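 Cytotoxicity was inferred from loss of CellTiter-Glo luminescence. HCT116 cells had been dosed with compounds after 5 h plating, incubated 16 h at 37C and 5% CO2, and exposed to the CCF4-AM substrate for 2 h.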

[8] = CCTE_Harrill_HTTr_Viability_MCF7: CCTE's 6-hour Cell Viability Assessment for the High-Throughput Transcriptomics (HTTr) Platform, in MCF-7 cells cultured in DMEM + 10% fetal bovine serum, Harrill Lab (AID 2284010; active means hit-call score of the fitted dose curve at least 0.9, where 1 is the maximum; inactive means score below 0.9)
Outline: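 Read-out is propidium iodide gain of signal by high-content imaging, reflecting membrane integrity loss. Measurements are taken 6 h after dosing, eight concentrations per chemical, with DMSO serving as baseline for bidirectional curve fitting.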

[9] = CCTE_Harrill_HTTr_Apoptosis_MCF7: CCTE's 6-hour Apoptosis Assessment for the High-Throughput Transcriptomics (HTTr) Platform, in MCF-7 cells cultured in DMEM + 10% fetal bovine serum, Harrill Lab (AID 2284011; active means hit-call score of the fitted dose curve at least 0.9, where 1 is the maximum; inactive means score below 0.9)
Outline: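 MCF-7 cells in DMEM + 10% fetal bovine serum were exposed to chemicals for 6 hours over an eight-point dilution series. Caspase-3/7 activation was imaged by high content imaging with CellEvent Caspase 3/7 Green; bidirectional fitting used DMSO as baseline.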

[10] = CCTE_Harrill_HTTr_CellCount_MCF7: CCTE's Cell Proliferation Assessment for the High-Throughput Transcriptomics (HTTr) Platform, Harrill Lab (AID 2284012);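 further: cells exposed to compound for six hours; intended direction is loss of nuclei count meaning fewer cells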
Outline: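 Cell count served as viability reporter: loss of Hoechst-stained nuclei, counted by high content imaging, marks decreased growth or survival. Exposure was 6 h in MCF-7 cells across eight concentrations, with DMSO as baseline.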

[11] = target: rat Oxytocin Receptor (OXT), Oxtr (gene 25342) (UniProt P70536); test: NVS_GPCR_rOXT: NovaScreen (NVS) G Protein-Coupled Receptor Assay for rat Oxytocin Receptor (OXT) (AID 2283330)
Outline: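 Binding to rat uterine membrane receptor was followed by scintillation counting of filter-trapped radioligand after 1 h. A 25 uM duplicate single-point screen preceded concentration series with a top of 50 uM. Signal loss was analysed relative to DMSO.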

[12] = target: mouse Estrogen Receptor alpha (Era), Esr1 (gene 13982) (UniProt P19785); test: NVS_NR_mERa: NovaScreen (NVS) Nuclear Receptor Binding Assay for mouse Estrogen Receptor alpha (Era) (AID 2283378);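 further: hit means loss of bound radioligand signal relative to DMSO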
Outline: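 Cell-free radioligand binding with extracted mouse Era protein; competitive displacement of radiolabelled ligand, read by filter-based scintillation counting 18 hours after dosing. Loss of signal versus DMSO baseline taken as binding; single screening concentration 25 uM, actives followed in concentration series.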

[13] = target: Cellular tumor antigen p53 (Homo sapiens) (UniProt P04637); test: TOX21_p53_BLA_p3_ratio: Tox21 HCT-116 p53 Agonism Beta-lactamase Assay, Ratio, Phase 3 (AID 2283596)
Outline: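 Cells were seeded at 4000/well, rested 5 h at 37C, then dosed with DMSO compound solutions (217-fold dilution) for 16 h. CCF4-AM substrate was loaded for 2 h at room temperature, and the 460/530 nm emission ratio was fitted for gain of signal versus DMSO.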

[14] = target: Cellular tumor antigen p53 (Homo sapiens) (UniProt P04637); test: TOX21_p53_BLA_p5_ratio: Tox21 HCT-116 p53 Agonism Beta-lactamase Assay, Ratio, Phase 5 (AID 2283599)
Outline: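 Beta-lactamase reporter ratio (blue 460 nm over green 530 nm, 405 nm excitation) after 2 h CCF4-AM loading, in HCT-116 cells exposed 16 h at 37 C to compounds pinned at 217-fold dilution. Increases relative to DMSO baseline scored.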

[15] = TOX21_p53_BLA_p5_viability: Viability Assessment in the Tox21 HCT-116 p53 Agonism Beta-lactamase Assay, Phase 5 (AID 2283600)
Outline: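 Luciferase-coupled ATP quantitation of cells treated for 16 h (37C, 5% CO2) with test chemicals delivered in DMSO via a 217-fold dilution; 4000 cells/well; reagent incubated 30 min at room temperature before luminescence reading.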

[16] = target: Cellular tumor antigen p53 (Homo sapiens) (UniProt P04637); test: TOX21_p53_BLA_p4_ratio: Tox21 HCT-116 p53 Agonism Beta-lactamase Assay, Ratio, Phase 4 (AID 2283601)
Outline: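 Signal is the blue/green (460nm/530nm) ratio of cleaved versus uncleaved CCF4-AM substrate, read after 2 h substrate loading. Cells were HCT116 carrying the p53-responsive beta-lactamase reporter, dosed 16 h at 37C, 5% CO2; CellTiter-Glo measured in parallel.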

[17] = ACEA_ER_AUC_viability: ACEA Biosciences xCELLigence Real-Time Cell Analysis on Estrogen Receptor Agonism for Viability (AID 2283782);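 further: hit means loss of impedance signal meaning reduced cell growth or viability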
Outline: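 Viability endpoint: reduced impedance area under the curve relative to DMSO, recorded by real-time electrode sensing over ~80 h of continuous exposure. Duplicate plates of T47D in hormone-depleted medium; eight concentrations, 1:4 dilutions, 100 uM maximum.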

Chain of Estrogen receptor (Homo sapiens) (P03372 whole entry, looked up): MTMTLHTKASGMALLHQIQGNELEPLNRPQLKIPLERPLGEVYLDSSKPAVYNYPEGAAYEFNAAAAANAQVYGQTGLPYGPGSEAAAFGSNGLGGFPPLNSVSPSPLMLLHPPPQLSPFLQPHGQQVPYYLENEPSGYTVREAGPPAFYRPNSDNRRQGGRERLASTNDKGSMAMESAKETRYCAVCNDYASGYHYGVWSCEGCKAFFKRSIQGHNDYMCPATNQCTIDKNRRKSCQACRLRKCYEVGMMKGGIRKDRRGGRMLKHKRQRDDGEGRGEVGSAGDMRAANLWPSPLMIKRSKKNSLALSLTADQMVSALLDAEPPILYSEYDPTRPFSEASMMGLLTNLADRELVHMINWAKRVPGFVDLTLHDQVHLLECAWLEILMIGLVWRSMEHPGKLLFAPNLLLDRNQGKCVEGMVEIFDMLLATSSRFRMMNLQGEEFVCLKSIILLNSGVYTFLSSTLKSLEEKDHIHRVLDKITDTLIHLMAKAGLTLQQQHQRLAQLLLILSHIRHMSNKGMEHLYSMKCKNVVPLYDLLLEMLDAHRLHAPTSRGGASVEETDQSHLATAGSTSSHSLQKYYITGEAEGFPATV
Chain of mouse Estrogen Receptor alpha (Era), Esr1 (gene 13982) (P19785 whole entry, looked up): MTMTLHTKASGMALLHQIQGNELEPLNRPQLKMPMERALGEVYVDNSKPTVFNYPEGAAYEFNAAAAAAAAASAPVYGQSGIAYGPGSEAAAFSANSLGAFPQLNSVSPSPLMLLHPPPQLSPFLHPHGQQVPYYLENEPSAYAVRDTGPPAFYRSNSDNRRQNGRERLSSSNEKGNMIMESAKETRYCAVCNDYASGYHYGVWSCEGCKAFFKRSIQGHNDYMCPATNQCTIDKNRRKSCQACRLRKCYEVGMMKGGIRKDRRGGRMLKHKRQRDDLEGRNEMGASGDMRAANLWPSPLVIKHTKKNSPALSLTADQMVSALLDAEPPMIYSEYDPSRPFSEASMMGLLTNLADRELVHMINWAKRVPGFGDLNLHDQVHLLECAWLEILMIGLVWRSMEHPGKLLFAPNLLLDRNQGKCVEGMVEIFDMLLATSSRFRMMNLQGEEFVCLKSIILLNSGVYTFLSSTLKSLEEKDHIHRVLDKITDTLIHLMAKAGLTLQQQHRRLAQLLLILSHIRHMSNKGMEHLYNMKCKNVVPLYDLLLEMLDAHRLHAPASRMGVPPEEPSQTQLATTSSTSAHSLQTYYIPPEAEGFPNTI
Chain of bovine Estrogen Receptor (ER), ESR1 (gene 407238) (P49884 whole entry, looked up): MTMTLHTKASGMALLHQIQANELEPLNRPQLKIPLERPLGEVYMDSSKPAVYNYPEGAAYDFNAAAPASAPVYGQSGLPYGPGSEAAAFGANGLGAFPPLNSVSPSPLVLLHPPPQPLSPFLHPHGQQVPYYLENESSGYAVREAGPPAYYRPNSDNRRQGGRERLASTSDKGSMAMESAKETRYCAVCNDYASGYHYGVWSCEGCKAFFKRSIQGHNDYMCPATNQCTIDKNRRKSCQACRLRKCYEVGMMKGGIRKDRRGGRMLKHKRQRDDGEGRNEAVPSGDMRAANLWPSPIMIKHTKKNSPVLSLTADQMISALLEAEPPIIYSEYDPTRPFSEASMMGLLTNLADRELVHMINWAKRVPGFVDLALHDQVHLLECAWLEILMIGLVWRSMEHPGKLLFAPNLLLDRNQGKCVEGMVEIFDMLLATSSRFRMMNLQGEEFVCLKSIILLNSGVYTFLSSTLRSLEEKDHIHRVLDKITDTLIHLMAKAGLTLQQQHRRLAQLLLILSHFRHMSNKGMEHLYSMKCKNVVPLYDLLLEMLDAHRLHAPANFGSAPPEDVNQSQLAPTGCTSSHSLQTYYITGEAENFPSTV
Chain of Cellular tumor antigen p53 (Homo sapiens) (P04637 whole entry, looked up): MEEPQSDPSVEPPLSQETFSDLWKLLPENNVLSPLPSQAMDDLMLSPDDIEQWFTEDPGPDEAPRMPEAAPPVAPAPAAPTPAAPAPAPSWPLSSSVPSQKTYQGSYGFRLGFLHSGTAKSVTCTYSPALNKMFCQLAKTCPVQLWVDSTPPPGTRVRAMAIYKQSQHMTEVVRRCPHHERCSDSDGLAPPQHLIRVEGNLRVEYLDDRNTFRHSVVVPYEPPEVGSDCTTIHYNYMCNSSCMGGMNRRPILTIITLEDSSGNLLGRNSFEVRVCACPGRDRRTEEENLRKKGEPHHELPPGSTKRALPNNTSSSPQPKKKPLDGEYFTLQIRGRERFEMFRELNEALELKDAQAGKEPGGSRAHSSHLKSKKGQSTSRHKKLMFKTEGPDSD
Chain of rat Oxytocin Receptor (OXT), Oxtr (gene 25342) (P70536 whole entry, looked up): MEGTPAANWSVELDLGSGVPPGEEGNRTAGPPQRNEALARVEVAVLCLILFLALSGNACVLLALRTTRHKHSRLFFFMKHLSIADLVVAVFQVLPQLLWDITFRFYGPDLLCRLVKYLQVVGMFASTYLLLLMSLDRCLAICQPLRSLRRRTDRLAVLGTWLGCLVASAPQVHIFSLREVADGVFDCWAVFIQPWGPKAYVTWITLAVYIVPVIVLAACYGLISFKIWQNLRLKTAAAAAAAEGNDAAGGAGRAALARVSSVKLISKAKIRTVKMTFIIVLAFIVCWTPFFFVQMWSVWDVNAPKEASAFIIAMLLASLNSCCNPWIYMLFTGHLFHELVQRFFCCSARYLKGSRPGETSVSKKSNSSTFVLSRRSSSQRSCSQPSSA

CCOP(=O)(Sc1ccccc1)Sc1ccccc1
outcome [1]: inactive | outcome [2]: inactive

CCCCCCCCCCCCCCCS(=O)(=O)Oc1ccccc1
outcome [3]: inactive

CC(Oc1ccc(Oc2ncc(C(F)(F)F)cc2Cl)cc1)C(=O)O (stereo not drawn)
outcome [1]: inactive | outcome [2]: inactive | outcome [4]: inactive | outcome [5]: inactive | outcome [6]: inactive | outcome [7]: inactive | outcome [8]: inactive | outcome [9]: inactive | outcome [10]: inactive

O=C1OC(=O)C2C3C=CC(C3)C12 (stereo not drawn)
outcome [11]: inactive

COc1ccc(N)cc1N
outcome [1]: inactive

CCCCOC(=O)CCCCCCCCC(=O)OCCCC
outcome [11]: inactive

COC(=O)C(C)N(C(=O)Cc1ccccc1)c1c(C)cccc1C (stereo not drawn)
outcome [2]: inactive | outcome [12]: inactive | outcome [4]: inactive | outcome [13]: inactive

OCC(CO)(CO)CO
outcome [3]: inactive

CCOP(=S)(OCC)Oc1cnc2ccccc2n1
outcome [1]: inactive | outcome [4]: inactive | outcome [5]: inactive | outcome [6]: inactive | outcome [13]: inactive | outcome [14]: inactive | outcome [15]: inactive | outcome [16]: inactive | outcome [17]: inactive | outcome [8]: inactive | outcome [9]: inactive | outcome [10]: inactive

CSc1ccc(C(=O)C(C)(C)N2CCOCC2)cc1
AC50 [2]: 25 µM (active) | outcome [12]: inactive | outcome [4]: inactive | outcome [5]: inactive | outcome [6]: inactive | outcome [7]: inactive | outcome [14]: inactive | outcome [15]: inactive

COC(=O)CCC(=O)OC
outcome [3]: inactive

CCN(CC)c1c([N+](=O)[O-])cc(C(F)(F)F)c(N)c1[N+](=O)[O-]
outcome [2]: inactive | outcome [4]: inactive | outcome [5]: inactive | outcome [13]: inactive | outcome [7]: inactive | outcome [15]: inactive | outcome [16]: inactive

CC(=O)[O][Pb]([c]1ccccc1)([c]1ccccc1)[c]1ccccc1
outcome [1]: inactive | AC50 [2]: 8.22 µM (active) | AC50 [4]: 0.458 µM (active) | AC50 [5]: 23.3 µM (active) | AC50 [6]: 4.03 µM (active) | AC50 [13]: 38.7 µM (active) | AC50 [7]: 0.655 µM (active) | AC50 [14]: 32.7 µM (active) | AC50 [15]: 1.32 µM (active) | AC50 [16]: 32.5 µM (active)

CC(C)OC(=O)C(O)(c1ccc(Cl)cc1)c1ccc(Cl)cc1
outcome [2]: inactive | outcome [12]: inactive | AC50 [4]: 70.6 µM (active) | outcome [5]: inactive | outcome [6]: inactive | outcome [13]: inactive | AC50 [7]: 67.4 µM (active) | AC50 [14]: 66.6 µM (active) | outcome [15]: inactive | AC50 [16]: 69.8 µM (active)

IC(I)=C(I)I
outcome [1]: inactive | outcome [2]: inactive | outcome [4]: inactive | AC50 [5]: 13.2 µM (active) | outcome [6]: inactive | outcome [13]: inactive | AC50 [7]: 12.8 µM (active) | AC50 [14]: 13.7 µM (active) | outcome [15]: inactive | AC50 [16]: 13.9 µM (active)
